Laboratory results published in PubChem BioAssay.
Activity calls are given as the source filed them. Unless noted, how the calls were made is not given here.

Key:
[1] = A549 cell viability effects, profiling panel, calcein-AM fluorescence, 48 h, basal (AID 1162); details: higher = more signal; further: test concentration not given here
[2] = adipocyte viability effects, profiling panel, cell-based, 3T3-L1 adipocytes, calcein-AM fluorescence, 48 h, basal (AID 1163); details: 3T3-L1 adipocytes viability, higher = more signal; further: test concentration not given here
[3] = HepG2 cell viability effects, profiling panel, calcein-AM fluorescence, 48 h, basal (AID 1164); details: higher = more signal; further: test concentration not given here
[4] = MM1S cell viability effects, profiling panel, calcein-AM fluorescence, 48 h, basal (AID 1165); details: higher = more signal;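 further: viability of MM1S multiple myeloma cells under basal unstimulated conditions; test concentration not given here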
[5] = basal RPMI8226 viability, no added stimulus, profiling panel, cell-based, calcein-AM fluorescence, 48 h, PK04 Diversity Set (AID 1166); details: RPMI8226 myeloma viability, higher = more signal;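 further: cells grown under basal conditions without added stimulus; test concentration not given here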
[6] = basal HepG2 mitochondrial membrane potential changes, profiling panel, cell-based, JC-1 fluorescence, 24 h, 100 nL compound (AID 1167); details: higher = more signal; further: test concentration not given here
[7] = basal 3T3-L1 adipocyte mitochondrial potential changes, profiling panel, cell-based, JC-1 fluorescence, 3T3-L1 adipocytes, 24 h, 100 nL compound (AID 1168); details: JC-1 mitochondrial fluorescence, higher = more signal, called active from +8 up or from −8 down; further: test concentration not given here
[8] = basal RPMI8226 mitochondrial membrane potential changes, profiling panel, cell-based, JC-1 fluorescence, 24 h, 100 nL compound (AID 1169); details: RPMI8226 myeloma, JC-1 mitochondrial potential fluorescence, higher = more signal; further: test concentration not given here
[9] = basal MM1S mitochondrial membrane potential changes, profiling panel, cell-based, JC-1 fluorescence, 24 h, 100 nL compound (AID 1170); details: higher = more signal; further: test concentration not given here
[10] = A549 lung cancer cell viability effects, profiling panel, resazurin fluorescence, 24 h, PK04 Diversity Set (AID 1171); details: higher = more signal, called active from +8 up or from −8 down; further: test concentration not given here
[11] = HepG2 liver cancer cell viability effects, profiling panel, resazurin fluorescence, 24 h, PK04 Diversity Set (AID 1172); details: higher = more signal; further: test concentration not given here
[12] = basal S. cerevisiae growth modulation, no modifier, primary screen, OD600, strain BY4716, 24 h, basal condition (AID 1173); details: OD600, 24 h, higher = more signal, called active from +8 up or from −8 down
[13] = MM1S myeloma cell viability, profiling panel, resazurin fluorescence, basal, 24 h, PK04 Diversity Set (AID 1174); details: higher = more signal, called active from +8 up or from −8 down;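 further: MM1S multiple myeloma cell line; test concentration not given here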
[14] = biological target: Dihydroorotate dehydrogenase (quinone), mitochondrial (Plasmodium falciparum (isolate 3D7)) (UniProt Q08210); experiment: PfDHODH enzyme inhibitors, primary screen, biochemical, C-terminal His tag, absorbance 600 nm (AID 1175); details: DCIP absorbance 600 nm, higher = more signal, called active from +8 up or from −8 down;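 further: recombinant parasite enzyme with a five histidine tag at its C terminus; test concentration not given here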
[15] = P. aeruginosa biofilm formation inhibitors, primary screen, strain PAO1, LB-PBS medium, absorbance 600 nm (AID 1176); further: test concentration not given here; details: P. aeruginosa PAO1 growth/biofilm, A600, 12 h; higher = more signal
[16] = S. cerevisiae RM11-1a growth modifiers, primary screen, strain RM11-1a, OD600, basal, 24 h (AID 1177); details: OD600, 24 h, higher = more signal, called active from +8 up or from −8 down;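 further: cultures grown under basal conditions with no added stressor; test concentration not given here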
[17] = E. coli acrAB mutant growth effects, primary screen, E. coli filamentation inducers, strain DRC39, OD650, 24 h (AID 1178); details: higher = more signal, called active from +8 up or from −8 down;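 further: growth measured as culture turbidity by optical density at 650 nm; test concentration not given here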
[18] = E. coli acrAB mutant growth effects, primary screen, E. coli filamentation inducers, strain DRC39, OD650, 48 h (AID 1179);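 further: screen aims at cell division blockers that make cells filament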; details: E. coli DRC39 delta-acrAB growth, higher = more signal, called active from +8 up or from −8 down
[19] = RPMI8226 myeloma cell viability, profiling panel, resazurin fluorescence, basal, 24 h, PK04 Diversity Set (AID 1180); details: higher = more signal;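 further: RPMI8826 multiple myeloma cell line at 5000 cells per well; test concentration not given here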
[20] = biological target: E3 ubiquitin-protein ligase XIAP (Homo sapiens) (UniProt P98170); experiment: XIAP binders, primary screen, biophysical, small-molecule microarray, fluorescence 635 nm (AID 1181); details: small-molecule microarray binding, higher = more signal;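 further: score merges 667 nm emission and signal to noise over triplicate slides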
Chain of E3 ubiquitin-protein ligase XIAP (Homo sapiens) (P98170 whole entry, looked up): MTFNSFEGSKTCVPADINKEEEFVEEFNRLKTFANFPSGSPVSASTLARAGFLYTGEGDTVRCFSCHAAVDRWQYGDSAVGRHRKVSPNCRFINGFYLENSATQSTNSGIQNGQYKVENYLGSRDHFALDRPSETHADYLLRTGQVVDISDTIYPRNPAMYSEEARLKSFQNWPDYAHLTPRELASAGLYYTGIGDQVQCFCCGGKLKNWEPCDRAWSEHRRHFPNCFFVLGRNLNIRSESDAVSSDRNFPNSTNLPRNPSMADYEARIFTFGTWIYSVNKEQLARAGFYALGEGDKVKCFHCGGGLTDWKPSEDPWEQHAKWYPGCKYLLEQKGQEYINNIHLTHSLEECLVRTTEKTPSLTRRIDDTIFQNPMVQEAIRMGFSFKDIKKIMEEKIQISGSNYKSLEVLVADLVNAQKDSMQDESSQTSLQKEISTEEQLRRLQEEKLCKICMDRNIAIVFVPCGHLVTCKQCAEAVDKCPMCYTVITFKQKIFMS

Chain of Dihydroorotate dehydrogenase (quinone), mitochondrial (Plasmodium falciparum (isolate 3D7)) (Q08210 whole entry, looked up): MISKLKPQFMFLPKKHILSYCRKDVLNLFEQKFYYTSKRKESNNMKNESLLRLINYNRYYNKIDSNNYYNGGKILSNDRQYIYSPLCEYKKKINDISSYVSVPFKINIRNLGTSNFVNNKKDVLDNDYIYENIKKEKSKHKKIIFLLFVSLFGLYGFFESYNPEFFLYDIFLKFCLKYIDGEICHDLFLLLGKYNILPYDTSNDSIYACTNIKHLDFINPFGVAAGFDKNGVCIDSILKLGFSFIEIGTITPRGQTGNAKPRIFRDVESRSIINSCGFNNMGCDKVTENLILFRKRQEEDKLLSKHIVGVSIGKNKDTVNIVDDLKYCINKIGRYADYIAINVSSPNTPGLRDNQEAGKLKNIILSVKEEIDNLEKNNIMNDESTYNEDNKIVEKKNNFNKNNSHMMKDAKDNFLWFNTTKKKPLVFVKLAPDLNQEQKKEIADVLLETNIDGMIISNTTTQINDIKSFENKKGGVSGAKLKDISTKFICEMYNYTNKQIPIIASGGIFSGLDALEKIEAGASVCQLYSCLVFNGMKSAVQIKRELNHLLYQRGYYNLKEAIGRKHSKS

## CC#CC(=O)Oc1ccccc1C=CC(=O)OCC
[1]
  z-score: -1.54
[2]
  z-score: -0.228
[3]
  z-score: -0.749
[4]
  z-score: -3.27
[5]
  z-score: -2.23
[6]
  z-score: -0.739
[7]
  z-score: 0.161 (inactive)
[8]
  z-score: 0.849
[9]
  z-score: -0.259
[10]
  z-score: 1.5 (inactive)
[11]
  z-score: 1.86
[12]
  z-score: -10.4 (active)
[13]
  z-score: 0.302 (inactive)
[14]
  composite z-score: -0.155 (inactive)
[15]
  z-score: 1.21 (inactive)
[16]
  z-score: -1.34 (inactive)
[17]
  z-score: 0.23 (inactive)
[18]
  z-score: 0.51 (inactive)
[19]
  z-score: 0.485
[20]
  composite z-score: -0.162

## COCCOC(=O)N1C(=O)[C@@]2(c3cc(C#CCC(C(=O)OC)C(=O)OC)ccc31)[C@H](c1ccccc1OCCO)N1[C@H](c3ccccc3)[C@H](c3ccccc3)OC(=O)[C@H]1[C@@H]2C(=O)NC[C@H](O)c1ccccc1
[1]
  z-score: -0.0256
[2]
  z-score: 0.821
[3]
  z-score: 0.015
[4]
  z-score: -3.44
[5]
  z-score: -3.9
[6]
  z-score: -0.187
[7]
  z-score: 2.16 (inactive)
[8]
  z-score: -0.776
[9]
  z-score: -1.81
[10]
  z-score: -0.55 (inactive)
[11]
  z-score: -0.326
[12]
  z-score: 1.67 (inactive)
[13]
  z-score: -2.44 (inactive)
[14]
  composite z-score: -0.398 (inactive)
[15]
  z-score: 2.23 (inactive)
[16]
  z-score: 2.84 (inactive)
[17]
  z-score: 0.675 (inactive)
[18]
  z-score: 0.382 (inactive)
[19]
  z-score: -3.62
[20]
  composite z-score: 0.177

## COc1ccccc1CN1C(=O)c2ccccc2[C@@]2(Cc3ccccc3N(CC(C)C)C2=O)[C@@H]1c1ccc(CO)cc1
[1]
  z-score: 0.211
[2]
  z-score: 0.444
[3]
  z-score: -0.385
[4]
  z-score: -0.481
[5]
  z-score: -0.0712
[6]
  z-score: -0.204
[7]
  z-score: 0.211 (inactive)
[8]
  z-score: -0.887
[9]
  z-score: -0.0409
[10]
  z-score: -1.03 (inactive)
[11]
  z-score: -0.593
[12]
  z-score: 0.0849 (inactive)
[13]
  z-score: -0.681 (inactive)
[14]
  composite z-score: -0.359 (inactive)
[15]
  z-score: 0.332 (inactive)
[16]
  z-score: -1.04 (inactive)
[17]
  z-score: -0.169 (inactive)
[18]
  z-score: -0.0353 (inactive)
[19]
  z-score: -0.564
[20]
  composite z-score: 0.0957

## COc1ccc(-c2cc3c(c(-c4ccc(Oc5ccccc5)cc4)n2)[Si](C(C)C)(C(C)C)OC3)cn1
[1]
  z-score: -0.599
[2]
  z-score: -0.377
[3]
  z-score: 0.645
[4]
  z-score: -1.19
[5]
  z-score: -1.75
[6]
  z-score: -1.43
[7]
  z-score: -0.47 (inactive)
[8]
  z-score: -0.845
[9]
  z-score: -0.973
[10]
  z-score: 1.07 (inactive)
[11]
  z-score: -1.05
[12]
  z-score: 1.07 (inactive)
[13]
  z-score: -0.29 (inactive)
[14]
  composite z-score: 0.568 (inactive)
[15]
  z-score: -0.0391 (inactive)
[16]
  z-score: 1.24 (inactive)
[17]
  z-score: -0.794 (inactive)
[18]
  z-score: -0.973 (inactive)
[19]
  z-score: -0.698
[20]
  composite z-score: -0.0326

## CCCCCCc1nc(-c2ccc(OC)nc2)cc2c1[Si](C(C)C)(C(C)C)O[C@H]2c1ccccc1
[1]
  z-score: -0.33
[2]
  z-score: -0.261
[3]
  z-score: -1.1
[4]
  z-score: -0.26
[5]
  z-score: -1.12
[6]
  z-score: -1.14
[7]
  z-score: -1.3 (inactive)
[8]
  z-score: -0.198
[9]
  z-score: -0.281
[10]
  z-score: 0.98 (inactive)
[11]
  z-score: 0.153
[12]
  z-score: 0.676 (inactive)
[13]
  z-score: 0.0809 (inactive)
[14]
  composite z-score: -0.0348 (inactive)
[15]
  z-score: 0.256 (inactive)
[16]
  z-score: 0.056 (inactive)
[17]
  z-score: 0.231 (inactive)
[18]
  z-score: -0.0838 (inactive)
[19]
  z-score: 0.732
[20]
  composite z-score: -0.241

## O=C1C2C=CC(C(O)Cc3ccccc3)N(n3cnnc3)C2C(=O)N1Cc1ccccc1 (stereo not given)
[1]
  z-score: -0.182
[2]
  z-score: 0.549
[3]
  z-score: -0.065
[4]
  z-score: -0.304
[5]
  z-score: -1.11
[6]
  z-score: -0.532
[7]
  z-score: -0.533 (inactive)
[8]
  z-score: 0.395
[9]
  z-score: 1.24
[10]
  z-score: -1.29 (inactive)
[11]
  z-score: -0.957
[12]
  z-score: 0.341 (inactive)
[13]
  z-score: -1.04 (inactive)
[14]
  composite z-score: 0.293 (inactive)
[15]
  z-score: -0.253 (inactive)
[16]
  z-score: 0.656 (inactive)
[17]
  z-score: -1.08 (inactive)
[18]
  z-score: -1.13 (inactive)
[19]
  z-score: -1.05
[20]
  composite z-score: 0.0328

## CCC[C@@H]1C[C@@]1(CCC)[C@@H](NC(=O)c1ccccc1)c1cccc(Cl)c1
[1]
  z-score: -0.927
[2]
  z-score: -0.546
[3]
  z-score: -0.0147
[4]
  z-score: -1.78
[5]
  z-score: -0.385
[6]
  z-score: 0.909
[7]
  z-score: 0.349 (inactive)
[8]
  z-score: 0.466
[9]
  z-score: -0.0307
[10]
  z-score: 0.908 (inactive)
[11]
  z-score: -0.141
[12]
  z-score: 1.74 (inactive)
[13]
  z-score: 0.208 (inactive)
[14]
  composite z-score: 0.249 (inactive)
[15]
  z-score: -0.195 (inactive)
[16]
  z-score: 2.26 (inactive)
[17]
  z-score: -0.557 (inactive)
[18]
  z-score: -0.514 (inactive)
[19]
  z-score: 1.09
[20]
  composite z-score: -0.0326

## COC(=O)[C@@]1(Cc2ccc(F)cc2)[C@H]2c3cc(C(=O)N(C)C)n(Cc4ccccc4)c3C[C@H]2CN1C(=O)c1ccccc1
[1]
  z-score: -0.799
[2]
  z-score: -0.184
[3]
  z-score: -0.344
[4]
  z-score: -0.812
[5]
  z-score: -0.997
[6]
  z-score: 0.746
[7]
  z-score: -0.85 (inactive)
[8]
  z-score: -0.28
[9]
  z-score: -0.529
[10]
  z-score: -0.631 (inactive)
[11]
  z-score: -1.49
[12]
  z-score: 1.98 (inactive)
[13]
  z-score: -0.946 (inactive)
[14]
  composite z-score: 0.151 (inactive)
[15]
  z-score: 0.976 (inactive)
[16]
  z-score: 1.61 (inactive)
[17]
  z-score: -0.342 (inactive)
[18]
  z-score: 0.232 (inactive)
[19]
  z-score: -2.86
[20]
  composite z-score: -0.2

## NC(=O)[C@@H]1[C@H]2C(=O)O[C@H](c3ccccc3)[C@H](c3ccccc3)N2[C@H](c2ccc(O)cc2)[C@@]12C(=O)Nc1ccccc12
[1]
  z-score: -0.343
[2]
  z-score: 0.956
[3]
  z-score: -0.19
[4]
  z-score: -0.647
[5]
  z-score: -0.07
[6]
  z-score: -0.376
[7]
  z-score: -0.0789 (inactive)
[8]
  z-score: -0.902
[9]
  z-score: -0.079
[10]
  z-score: -0.0543 (inactive)
[11]
  z-score: 0.363
[12]
  z-score: -1.39 (inactive)
[13]
  z-score: 0.307 (inactive)
[14]
  composite z-score: -0.565 (inactive)
[15]
  z-score: 0.449 (inactive)
[16]
  z-score: -0.665 (inactive)
[17]
  z-score: 0.385 (inactive)
[18]
  z-score: -0.766 (inactive)
[19]
  z-score: -0.224
[20]
  composite z-score: 0.0073
